# Measured values taken from PubChem BioAssay AID504467 (National Center for Advancing Translational Sciences (NCATS), 2011).
# Out of some 330,000 compounds screened, about 7,700 (2.3%) were called active. A call without a number means that no potency is given here. Not shown: some 26% with an inconclusive outcome. Calls follow the shape of the dose curve; as a rule, active = well fitted inhibition curve with a large enough effect; inconclusive = small, poorly fitted or top-dose-only effect, or effect the other way; inactive = flat fitted curve, though single readings scatter. The sample as a whole holds a higher share of actives than the screen did.
# Assay: qHTS screen for small molecules that inhibit ELG1-dependent DNA repair in human embryonic kidney (HEK293T) cells expressing luciferase-tagged ELG1; also: nearly all actives have a fitted effect of over 55% in size
# Conditions: HEK293T ELG1-luciferase reporter, luminescence, 16 h, DNA damage induced by 5-fluorouridine; series mostly up to 46.1 µM
# Outline: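 Luminescence from the luciferase reporter, measured 30 min after ONE-Glo reagent at room temperature, was the read-out. Beforehand, 2,000 cells per well were exposed for 16 hr at 37 °C to 5-fluorouridine together with compound or vehicle.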
# Potency is read from the fitted curve at half-maximal effect.
row,Compound,Potency
1,Cn1cccc1/C=N/NC(=O)CNc1cccc2ccccc12,13 µM (active)
2,COC(=O)CSc1nc2ccccc2c(=O)n1Cc1ccccc1,inactive
3,O=S(=O)(Nc1cc(Cl)ccc1N1CCOCC1)c1ccccc1Cl,inactive
4,Cn1c(SCC(=O)N/N=C/c2ccc(O)c(O)c2)nc2ccccc21,inactive
5,O=C(O)c1ccccc1-c1ccccc1C(=O)Nc1cccc2ccccc12,inactive
6,N#C/C(=C\c1cccnc1)C(=O)Nc1ccc(SC(F)F)cc1,inactive
7,Cc1nn(CC(=O)Nc2nc3ccccc3s2)c(C)c1[N+](=O)[O-],inactive
8,O=C(c1cc2cc(F)ccc2[nH]1)N1CCN(c2ccc(F)cc2)CC1,inactive
9,CCN(C(=O)COC(=O)Cc1c(F)cccc1Cl)c1c(N)n(Cc2ccccc2)c(=O)[nH]c1=O,inactive
10,CSc1ccccc1C(=O)OCC(=O)N1CCN(C(C)=O)CC1,inactive
11,O=C(NNS(=O)(=O)c1ccc([N+](=O)[O-])cc1)C1CCCCC1,inactive
12,Cc1nn(-c2ccccc2)c(C)c1NC(=O)COc1ccc(Cl)cc1Cl,20.6 µM (active)
13,CC(C)(C)c1ccc(C(=O)NCCC(=O)NCc2ccco2)cc1,5.8 µM (active)
14,CCC/C(C)=N\Nc1nc2c(c(=O)n(C)c(=O)n2C)n1C,inactive
15,O=C(CCCN1C(=O)c2cccc3cccc(c23)C1=O)N1CCN(Cc2ccc3c(c2)OCO3)CC1,2.31 µM (active)
16,CCOC(=O)C1=C(C)N(C[C@@H]2CC[C@@H](Cc3ccc(-c4ccccc4)cc3)O2)C(=O)NC1c1ccc([N+](=O)[O-])cc1 (stereo partly drawn),inactive
17,CS(=O)(=O)c1ccc2nc(NC(=O)C3CCCCC3)sc2c1,3.66 µM (active)

row,Compound,Potency
1,C#CCOCCOCCOCCNc1nc(N2CCN(C(=O)[C@H](CO)n3cc([C@@H](N)C(C)C)nn3)CC2)nc(N2CCN(C(=O)[C@H](CCC(=O)O)n3cc([C@@H](N)[C@H](C)CC)nn3)CC2)n1,inactive
2,C=C1CCC(N(O)c2cc(C)on2)C(=C)CCC2C1CC2(C)C (stereo not drawn),inactive
3,C[C@H](CO)N1C[C@H](C)[C@@H](CN(C)S(=O)(=O)c2ccc(F)cc2)Oc2c(NC(=O)Nc3ccccc3)cccc2C1=O,inactive
4,O=C(Nc1nc2ccc([N+](=O)[O-])cc2s1)c1ccc(S(=O)(=O)N2CCCc3ccccc32)cc1,2.31 µM (active)
5,Cc1ccc(S(=O)(=O)N(C)CC(=O)NCCc2c[nH]c3ccccc23)cc1,14.6 µM (active)
6,COc1cccc(CC(=O)Nc2ccc(-c3csc(C)n3)cc2)c1,inactive
7,COc1ccc(S(=O)(=O)Nc2ccc(S(=O)(=O)N3CCCCC3)cc2)cc1OC,inactive
8,COc1ccc(NC(=O)CN(C)C(=O)c2ccc(COc3ccccc3)o2)cc1,inactive
9,Cc1c(C(=O)N2CCCC2)c(S(=O)(=O)NCC(C)c2ccccc2)c(C)n1C (stereo not drawn),inactive
10,CCc1nc(Nc2ccc(NC(C)=O)cc2)c2oc3ccccc3c2n1,inactive
11,Cn1c(CCN2CCCC2)nc2cc(NS(=O)(=O)c3ccccc3)ccc21,inactive
12,CN(CC(=O)Nc1ccc(F)cc1)C(=O)c1ccc(-c2ccc(Cl)cc2)o1,inactive
13,O=C(CN1CCN(c2ccccn2)CC1)N1CCc2ccccc21,inactive
14,COC(=O)c1cc(NC(=O)c2ccco2)ccc1N1CCOCC1,inactive
15,Cc1ccccc1-c1n[nH]c(=S)n1C,inactive
16,COc1ccccc1NC(=O)c1cc(Cl)nc2ccccc12,inactive
